For 17 compounds, Potency and outcome results are on record in PubChem BioAssay (NCATS).

Inconclusive results are not listed. Where a call stands in place of a potency, no number is given. Calls of active or inactive are those of the source. The call rests on the fitted dose curve; in most records, active means well fitted curve in the direction sought with a large enough effect; inconclusive means small, poorly fitted or top-dose-only effect, or another doubt; inactive means no such curve, though single readings can be large; an effect the other way counts as inactive or inconclusive.

A short description of one assay: qHTS Screen of the MIPE 4.0 Collection Against Ewings Sarcoma (TC32) (AID 1259256). Further: nearly all actives have a fitted effect of over 45% in size. Further: potency means the concentration at half of the fitted maximal effect. The settings on record: TC32 Ewing sarcoma viability, CellTiter-Glo, 48 h; series mostly up to 45.8 µM. In outline:
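Measured: ATP luminescence (CellTiter-Glo) 10 min after reagent addition, following 48 h drug treatment. Relative luciferase units converted to percent activity, with no-cell wells as full and DMSO wells as zero inhibition.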
On to `C[C@@H]1C[C@H]2[C@@H]3CCC4=CC(=O)C=C[C@]4(C)[C@@]3(F)[C@@H](O)C[C@]2(C)[C@@]1(O)C(=O)CO`, for which the Potency result was “inactive”. For `CN1CCc2c(n(Cc3ccc(C(=O)NO)cc3)c3ccccc23)C1`, the Potency was 13.2 µM (active). Still for that read-out and setting: the value for `O=C(O)C1=CC(O)C(O)[C@H](O)C1` (stereo partly specified) was “inactive”; that for `CC(=O)OCC(=O)[C@@]12OC(C)(C)O[C@H]1C[C@H]1[C@@H]3C[C@H](F)C4=CC(=O)C=C[C@]4(C)[C@@]3(F)[C@@H](O)C[C@@]12C` was “inactive”. In the case of `CCCCC(F)(F)[C@@]1(O)CC[C@H]2[C@H](CC(=O)[C@@H]2CCCCCCC(=O)O)O1`, the Potency is 2.96 µM (active).

Turning to `CN1CCN(c2ncc(-c3cc(Cl)cc(Cl)c3Cl)c(N)n2)CC1`, the Potency result was “inactive”. `NC(=O)c1ncn([C@@H]2O[C@H](CO)[C@@H](O)[C@@H]2O)n1`: the Potency result was “inactive”.

`Cc1nn(Cc2ccccc2Cl)c(C)c1CN(C)CC(O)COc1ccc(Cl)cc1` (stereo unspecified): the Potency was 23.5 µM (active). For `CC1(C)C(N(O)C(=O)Nc2ccc(Cl)cc2)N(c2ccc(Cl)cc2)C(=O)N1CC(=O)NN=CC=Cc1ccc([N+](=O)[O-])o1` (stereo unspecified), the Potency was 18.7 µM (active).

In the case of `COc1cc2nccc(Oc3ccc(NC(=O)Nc4cc(C)on4)c(Cl)c3)c2cc1OC`, the Potency was 2.96 µM (active). As to `CNC1[C@H](O)C(O[C@@H]2C(O)C(O[C@H]3O[C@H]([C@@H](C)NC)CC[C@H]3N)[C@@H](N)C[C@H]2N)OC[C@]1(C)O` (stereo partly specified), the Potency entry is “inactive”.

On to `COc1cc([C@@H]2c3cc4c(cc3[C@@H](O[C@@H]3O[C@@H]5CO[C@@H](C)O[C@@H]5[C@H](O)[C@@H]3O)[C@H]3COC(=O)[C@H]23)OCO4)cc(OC)c1O`, for which the Potency entry was “inactive”.

The next assay is described as follows: qHTS assay to identify small molecule inhibitors of chordoma cells - UCH-1 (AID 1259355). Further: nearly all actives have a fitted effect of over 55% in size. The conditions noted are these: UCH-1 chordoma viability, CellTiter-Glo, 48 h, combination, with auranofin plus four topoisomerase inhibitors; series mostly up to 46.1 µM. The gist of the method:
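Luminescent ATP read-out (CellTiter-Glo, 30min at room temperature) measured viability of UCH-1 cells exposed for 48hr to test drugs at 15 concentrations, co-dosed with a five-agent combination of auranofin, camptothecin, doxorubicin, rubitecan and topotecan.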
In general terms: qHTS replaces the single test concentration by a dilution series.
On to `N#Cc1c(N(CC(=O)O)CC(=O)O)sc(C(=O)O)c1CC(=O)O`, for which the outcome was inactive. In the case of `Cc1cc2nc3c(=O)[nH]c(=O)nc-3n(CC(O)C(O)C(O)CO)c2cc1C` (stereo unspecified), the outcome was inactive. For the compound `NS(=O)(=O)c1cc(Cl)c(Cl)c(S(N)(=O)=O)c1`, the outcome was inactive.

The next assay can be described thus: qHTS assay to identify small molecule inhibitors of chordoma cells - UCH-2 (AID 1259356). The conditions noted are these: UCH-2 chordoma viability, CellTiter-Glo ATP luminescence, 48 h; series mostly up to 46.1 µM.
For `N#Cc1c(N(CC(=O)O)CC(=O)O)sc(C(=O)O)c1CC(=O)O`, the compound was classed as inactive. Same read-out and setting: the value for `COc1ccc(-c2nc3ccc(C4=NNC(=O)CC4C)cc3[nH]2)cc1` (stereo unspecified) was “inactive”. In the case of `NS(=O)(=O)c1cc(Cl)c(Cl)c(S(N)(=O)=O)c1`, the call was inactive.

A short description of a further assay: Identifying Small Molecule Inhibitors of Pancreatic Cancer Stem Cells (SN12C, Adherent) (AID 1259358).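 Further: cell survival measured after 48 h of compound exposure.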 Further: potency means the concentration at half of the fitted maximal effect. The settings on record: viability/growth inhibition; series mostly up to 46.1 µM. In outline: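 After a 4 h attachment period, compounds were pinned into wells and cultures held 48 h under standard incubator conditions. Viability was then measured as CellTiter-Glo luminescence following 10 min at room temperature.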
As to `Cc1nn(Cc2ccccc2Cl)c(C)c1CN(C)CC(O)COc1ccc(Cl)cc1` (stereo unspecified), the Potency entry is “inactive”.

`COc1cc2nccc(Oc3ccc(NC(=O)Nc4cc(C)on4)c(Cl)c3)c2cc1OC`: the Potency is 16.6 µM (active). Regarding `Nc1ccc(-c2ccc3ncc4ccc(=O)n(-c5cccc(C(F)(F)F)c5)c4c3c2)cn1`, the Potency result is “inactive”.
